Source: PubChem BioAssay (Tox21)
Inconclusive results are not listed. The source made the active and inactive calls. Calls come from the whole dose curve.

Target: Beta-2 adrenergic receptor (Homo sapiens) (UniProt P07550)
Assay: Adrenergic beta2 receptor (ADRB2) small molecule agonists, cell-based qHTS assay (AID 1963593)
Details: CHO-ADRB2 cells, cAMP HTRF, 30 min; series mostly up to 92.4 µM; activation: at the top concentration
From the text: National Center for Advancing Translational Sciences [NCATS]
Division of Preclinical Innovation [DPI]
U.S. Environmental Protection Agency [EPA]
National Institutes of Environmental Health Sciences [NIEHS]
National Toxicology Program [NTP]
U.S. Food and Drug Administration [FDA]
Beta adrenergic receptors (Beta-ARs) belong to the G-protein coupled receptor (GPCR) superfamily, includes three subtypes - beta1, beta2, and beta3. Beta1-AR is the predominant receptor subtype expressed in the heart, and beta2-AR is expressed in the kidney, lung, blood vessel and in the heart, and beta3 is found in the adipocytes. Beta1 and 2 ARs couple to Gs protein and elevate cyclic adenosine mono phosphate (cAMP), which activates protein kinase A and leads to the downstream signaling responsible for the physiological actions. Beta-AR agonists or antagonists are the most prescribed therapeutic agents for heart failure and asthma, and these were one of the first target receptors for the rational drug design. Tox21 10K compound library was screened using the cAMP-Gs dynamic assay (Cisbio Bioassays, Shelton, CT) to identify agonists/antagonists of the Gs-coupled human adrenergic, beta2 receptor (ADRB2) in the CHO-ADRB2 cell line (Codex BioSolutions, Inc. Gaithersburg, MD), which stably over-expresses ADRB2. The principle of cAMP-Gs dynamic assay is based on HTRF technology, which facilitates the fluorescence resonance energy transfer (FRET) between donor Europium cryptate and acceptor d2-labeled cAMP. The cAMP generated within cells competes with the red acceptor, d2-labled cAMP, for binding to the monoclonal anti-cAMP-cryptate (Europium donor). An increase in intracellular cAMP leads to the disruption of FRET signal, and the signal is inversely proportional to the cAMP concentration. Isoproterenol HCl (Sigma-Aldrich, St. Louis, MO) was used as a positive control in the screening.
Tox21 Assay Protocol Summary:
CHO-ADRB2 cells were dispensed at 1,000/well in 4uL assay medium into white/solid 1536-well plates (Greiner Bio-One North America Inc., Monroe, NC) using a Multidrop Combi dispenser (ThermoFisher Scientific, Waltham, MA). The assay plates were incubated at 37C and 5% CO2 for an overnight (18-20hr). Then positive control and test compounds dissolved in DMSO were transferred to the assay plates at 23nL using a Pintool station (Wako, San Diego, CA). Following the compound and positive control transfer, 1uL stimulation mix containing 100uM IBMX and 25uM Ro-20-1724 was added to each well of the assay plates using BioRAPTR Flying Reagent Dispenser (FRD, Beckman Coulter, Brea, CA). The assay plates were incubated at room temperature for 0.5hr. Then 2.5ul each d2-labled cAMP and anti-cAMP-cryptate solutions were added separately to each well of the assay plates using an FRD and the assay plates were incubated at room temperature for 1hr.
% is set by controls: 0 for no effect and ±100 for the full control effect.

Beta-2 adrenergic receptor (Homo sapiens), sequence (P07550 whole entry, looked up): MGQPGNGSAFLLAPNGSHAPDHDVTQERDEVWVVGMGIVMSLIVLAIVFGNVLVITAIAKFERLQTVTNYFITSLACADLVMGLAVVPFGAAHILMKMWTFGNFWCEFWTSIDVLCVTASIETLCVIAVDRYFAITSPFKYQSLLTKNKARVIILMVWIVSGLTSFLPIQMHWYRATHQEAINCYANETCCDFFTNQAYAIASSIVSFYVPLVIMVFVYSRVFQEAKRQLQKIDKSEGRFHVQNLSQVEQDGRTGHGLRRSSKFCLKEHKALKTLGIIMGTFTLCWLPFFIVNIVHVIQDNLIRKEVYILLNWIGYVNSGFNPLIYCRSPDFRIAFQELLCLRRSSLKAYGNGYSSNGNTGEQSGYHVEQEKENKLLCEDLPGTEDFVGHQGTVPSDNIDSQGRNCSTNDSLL

Row | Structure (SMILES) | activation | Potency
1 | O=C(O)Cc1ccccc1Nc1c(Cl)cccc1Cl | -23.7% (inactive) | –
2 | COc1cc(C=O)ccc1O | – | inactive
3 | CC(=O)Nc1ccccc1 | 17.3% (inactive) | –
4 | NC(N)=NC(N)=NCCc1ccccc1 | 8.88% [at 42.5 µM] (inactive) | –
5 | COc1ccc(C)cc1N | -10.8% (inactive) | –
6 | NCCN1CCNCC1 | 3.95% (inactive) | –
7 | OC[C@H]1O[C@H](O[C@]2(CCl)O[C@H](CCl)[C@@H](O)[C@@H]2O)[C@H](O)[C@@H](O)[C@H]1Cl | – | inactive
8 | Cc1ccc([N+](=O)[O-])c(C)c1 | – | inactive
9 | CCC(Cc1c(I)cc(I)c(N)c1I)C(=O)O (stereo not given) | – | inactive
10 | NNCCc1ccccc1 | – | inactive
11 | O=C1O[C@H]([C@H](O)CO)C(O)=C1O | – | inactive
12 | Nc1ccc(Cl)cc1Cl | -38% (inactive) | –
13 | Cc1cc(=O)[nH]c(=S)[nH]1 | 11% [at 42.5 µM] (inactive) | –
14 | C=CCc1ccc(O)c(OC)c1 | – | inactive
15 | OCc1cccc(Oc2ccccc2)c1 | 9.49% (inactive) | –
16 | Nc1c2c(nc3ccccc13)CCCC2 | -31% [at 42.5 µM] (inactive) | –
17 | CCOC(=O)CC(=O)OCC | -12.9% (inactive) | –
18 | CC(=O)OC/C=C(C)/C=C/C=C(C)/C=C/C1=C(C)CCCC1(C)C | – | inactive
19 | O=C(OCc1ccccc1)c1ccccc1O | 5% (inactive) | –
20 | CC(C)=CCC/C(C)=C/C=O | -4.91% (inactive) | –

Row | Structure (SMILES) | activation | Potency
21 | C=C(C)C(=O)O | -35.7% (inactive) | –
22 | CN(C)CCCN | – | inactive
23 | CC[Si](OC(C)=O)(OC(C)=O)OC(C)=O | -27% (inactive) | –
24 | Nc1ccc(S(=O)(=O)c2ccc(N)cc2)cc1 | – | inactive
25 | O=C(O)C1=NN(c2ccc(S(=O)(=O)O)cc2)C(=O)C1 | – | inactive
26 | NS(=O)(=O)c1cc2c(cc1Cl)NC=NS2(=O)=O | 5.15% [at 42.5 µM] (inactive) | –
27 | c1ccc2scnc2c1 | 4.16% (inactive) | –
28 | CC(=O)c1ccc(S(=O)(=O)NC(=O)NC2CCCCC2)cc1 | – | inactive
29 | O=C(O)CCC(=O)O | 8.72% (inactive) | –
30 | CC(C)=CCC/C(C)=C/CO | – | inactive
31 | Cc1cccc(C(=O)O)c1 | -13.4% (inactive) | –
32 | CCCC[P+](CCCC)(CCCC)CCCC | – | inactive
33 | CCCCCC1C(=O)CCC1CC(=O)OC (stereo not given) | 6.66% (inactive) | –
34 | CC1(C)[C@@H]2CC[C@@]1(C)C(=O)C2 | – | inactive
35 | CCCCCCCCC(=O)O | – | inactive
36 | OCCc1ccccc1 | – | inactive
37 | CCCCCCOCCO | 3.04% (inactive) | –
38 | COC(=O)CC(=O)OC | 5.64% (inactive) | –
39 | ClC1=C(Cl)C(Cl)(Cl)C(Cl)=C1Cl | – | inactive
40 | O=C(O)c1ccccc1 | – | inactive
